# Test results reported in ChEMBL document CHEMBL1961873, “Compounds: GSK PKIS; Assays: Nanosyn kinase panel” (2012).
# Tests used:
# [1] = target: T1, 3-phosphoinositide-dependent protein kinase 1 (Homo sapiens) (UniProt O15530); settings: at 0.1 µM;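 note: values are mean inhibition of PDK1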
# T1 sequence (whole entry): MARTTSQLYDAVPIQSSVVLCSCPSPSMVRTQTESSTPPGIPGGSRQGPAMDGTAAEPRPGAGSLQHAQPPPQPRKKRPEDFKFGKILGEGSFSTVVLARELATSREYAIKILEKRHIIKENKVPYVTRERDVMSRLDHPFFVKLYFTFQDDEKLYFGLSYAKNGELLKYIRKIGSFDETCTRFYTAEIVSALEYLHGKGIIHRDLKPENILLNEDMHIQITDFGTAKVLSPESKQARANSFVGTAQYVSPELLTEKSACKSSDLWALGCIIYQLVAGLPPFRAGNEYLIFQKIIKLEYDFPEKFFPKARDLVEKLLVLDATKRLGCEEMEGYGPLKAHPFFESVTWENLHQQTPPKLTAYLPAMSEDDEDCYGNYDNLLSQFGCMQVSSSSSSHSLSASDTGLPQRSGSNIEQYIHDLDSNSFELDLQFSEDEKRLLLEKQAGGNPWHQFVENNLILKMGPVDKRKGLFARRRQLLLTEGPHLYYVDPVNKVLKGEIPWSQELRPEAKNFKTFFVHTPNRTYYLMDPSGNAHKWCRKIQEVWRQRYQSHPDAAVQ
# [2] = target: cAMP-dependent protein kinase catalytic subunit alpha (Homo sapiens) (UniProt P17612); settings: at 0.1 µM
# [3] = target: cAMP-dependent protein kinase catalytic subunit alpha (Homo sapiens) (UniProt P17612); settings: at 1 µM
# [4] = target: Protein kinase C alpha type (Homo sapiens) (UniProt P17252); settings: at 0.1 µM
# [5] = target: Protein kinase C alpha type (Homo sapiens) (UniProt P17252); settings: at 1 µM
# [6] = target: Protein kinase C beta type (Homo sapiens) (UniProt P05771); settings: at 0.1 µM
# Chain of Protein kinase C beta type (Homo sapiens) (P05771 2-671 limits assumed): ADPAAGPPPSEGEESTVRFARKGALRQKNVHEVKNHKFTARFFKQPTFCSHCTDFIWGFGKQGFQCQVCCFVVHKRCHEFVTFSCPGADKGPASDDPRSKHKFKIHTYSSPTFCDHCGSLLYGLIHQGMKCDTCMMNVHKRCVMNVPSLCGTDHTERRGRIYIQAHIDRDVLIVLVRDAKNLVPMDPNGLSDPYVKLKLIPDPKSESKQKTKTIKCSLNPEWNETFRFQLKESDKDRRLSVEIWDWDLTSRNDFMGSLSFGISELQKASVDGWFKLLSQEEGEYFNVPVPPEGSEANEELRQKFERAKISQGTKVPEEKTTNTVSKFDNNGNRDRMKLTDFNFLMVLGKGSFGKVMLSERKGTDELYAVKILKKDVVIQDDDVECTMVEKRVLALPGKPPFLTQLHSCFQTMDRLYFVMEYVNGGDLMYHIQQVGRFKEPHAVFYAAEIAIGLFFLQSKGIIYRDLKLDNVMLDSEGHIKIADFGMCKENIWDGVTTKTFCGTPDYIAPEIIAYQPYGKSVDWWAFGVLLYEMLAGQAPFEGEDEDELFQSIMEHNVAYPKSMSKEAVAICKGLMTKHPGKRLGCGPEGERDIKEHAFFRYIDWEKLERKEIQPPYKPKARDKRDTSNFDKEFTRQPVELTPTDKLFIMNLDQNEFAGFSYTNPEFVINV
# [7] = target: Protein kinase C beta type (Homo sapiens) (UniProt P05771); settings: at 1 µM
# [8] = target: Protein kinase C eta type (Homo sapiens) (UniProt P24723); settings: at 0.1 µM
# Chain of Protein kinase C eta type (Homo sapiens) (P24723 whole entry): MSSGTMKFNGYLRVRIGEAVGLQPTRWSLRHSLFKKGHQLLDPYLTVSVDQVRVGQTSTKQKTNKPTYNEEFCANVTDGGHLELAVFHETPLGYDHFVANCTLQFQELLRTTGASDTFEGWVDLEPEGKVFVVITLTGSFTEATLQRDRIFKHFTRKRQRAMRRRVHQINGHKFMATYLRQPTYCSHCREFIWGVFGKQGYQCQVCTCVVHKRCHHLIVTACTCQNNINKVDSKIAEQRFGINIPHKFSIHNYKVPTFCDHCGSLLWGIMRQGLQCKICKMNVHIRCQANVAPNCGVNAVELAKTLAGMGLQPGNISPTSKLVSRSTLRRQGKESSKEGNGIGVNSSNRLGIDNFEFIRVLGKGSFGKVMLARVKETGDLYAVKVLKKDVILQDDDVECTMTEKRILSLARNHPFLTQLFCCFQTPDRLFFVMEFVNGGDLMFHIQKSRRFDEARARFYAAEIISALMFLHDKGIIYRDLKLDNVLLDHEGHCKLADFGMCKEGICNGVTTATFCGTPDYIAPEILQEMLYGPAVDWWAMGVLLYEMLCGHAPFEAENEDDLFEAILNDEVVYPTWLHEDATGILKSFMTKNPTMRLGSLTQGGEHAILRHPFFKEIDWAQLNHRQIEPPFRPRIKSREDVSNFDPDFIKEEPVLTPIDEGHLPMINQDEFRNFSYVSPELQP
# [9] = target: Protein kinase C eta type (Homo sapiens) (UniProt P24723); settings: at 1 µM
# [10] = target: Protein kinase C gamma type (Homo sapiens) (UniProt P05129); settings: at 0.1 µM;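 note: values are mean percent inhibition of PKC gamma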
Structure (SMILES),inhibition [1],inhibition [2],inhibition [3],inhibition [4],inhibition [5],inhibition [6],inhibition [7],inhibition [8],inhibition [9],inhibition [10]
CC(C)=Cc1cccc2c1/C(=N/Nc1ccc(S(N)(=O)=O)cc1)C(=O)N2,10.4%,0.47%,3.74%,0.96%,1.29%,0.26%,1.55%,0.51%,2.14%,1.44%
CC1=C(C(=O)Nc2ccc3[nH]ncc3c2)C(c2ccc(F)cc2)NC(=O)N1 (stereo not given),0.63%,3.81%,30.4%,0.69%,0.39%,-0.65%,1.36%,3.55%,10.8%,0.38%
CCn1c(-c2nonc2N)nc2cnc(Oc3cccc(NC(=O)c4ccc(OCCN5CCOCC5)cc4)c3)cc21,2.08%,17.5%,65.8%,3.09%,34.1%,37.3%,64.2%,71.2%,94.9%,13.9%
N#Cc1c(NC(=O)c2cccc3ccccc23)sc2c1CCCC2,1.52%,1.59%,1.98%,0.26%,1.22%,1.24%,-1.28%,3.52%,3.65%,2.48%
CCn1c(-c2nonc2N)nc2c(C#CC(C)(C)O)nc(CN3CCCC3)cc21,0.46%,8.62%,44.9%,2.29%,6.77%,3.02%,14.2%,19.5%,67.3%,3.19%
CS(=O)(=O)CCN(CC#N)Cc1ccc(-c2ccc3ncnc(Nc4ccc(OCc5cccc(F)c5)c(Cl)c4)c3c2)o1,0.12%,-3.08%,-3.11%,-3.93%,-3.34%,-0.34%,-1.95%,2.38%,1.49%,-0.22%
COc1ccc(-c2nn3ncccc3c2-c2ccnc(Nc3ccc(Cl)c(C(F)(F)F)c3)n2)cc1,0.17%,1.59%,1.26%,0.22%,-0.2%,0.17%,3.13%,2.79%,2.3%,1.74%
CNC(=O)c1cncc(/C=C/c2c(Cl)cccc2Cl)c1,0.01%,-1.08%,-1.47%,-3.64%,-2.28%,0.07%,0.23%,3.81%,5.49%,0.61%
Cc1cc(O)cc(C)c1/C=C/c1cncc(-c2nn[nH]n2)c1,2.02%,-1.63%,-1.78%,-2.41%,-0.54%,0.1%,2.35%,1%,5.67%,-3.08%
O=C1NC(=O)C(c2ccc(Cl)cc2)=C1Nc1ccc(Cl)c(C(=O)O)c1,0.12%,-1.8%,-1.57%,-0.02%,-0.11%,-1.13%,-0.89%,-3.26%,-3.28%,0.52%
[O-][S+]1CCN(Cc2ccc(-c3ccc4ncnc(Nc5ccc(OCc6ccccc6)c(F)c5)c4c3)o2)CC1,2.01%,0.99%,0.53%,0.47%,1.52%,-0.89%,-0.42%,0.68%,0.14%,-0.39%
Cc1ccc(NC(=O)c2ccnc(N3CCCC3)c2)cc1-c1ccc(C(=O)NCC2CC2)cc1,2.23%,-2.06%,-0.65%,-2.31%,-0.77%,0.1%,-1.68%,5.39%,2.22%,1.09%
O=C(Nc1n[nH]c2nc(-c3ccco3)c(Br)cc12)C1CC1,2%,1.31%,2.05%,0.29%,0.28%,1.29%,-0.77%,3.62%,2.72%,0.45%
COC(=O)Nc1nc2cc(Oc3cccc(NC(=O)Nc4cc(C(F)(F)F)ccc4F)c3)ccc2[nH]1,1.08%,2.29%,4.75%,0.42%,0.96%,0.04%,2.71%,0.61%,-1.2%,1.08%
Fc1cccc(COc2ccc(Nc3ncnc4sc(-c5cccs5)cc34)cc2Cl)c1,-0.7%,1.34%,1.04%,-0.17%,0.09%,-0.52%,-0.08%,1.43%,1.98%,-0.34%
O=C1NC(=O)C(c2ccccc2Cl)=C1Nc1cccc(O)c1,0.81%,1.52%,2.92%,0.83%,3.41%,0.31%,5.5%,2.05%,5.24%,-3.81%
COc1cc2ncn(-c3cc(O[C@H](C)c4ccccc4Cl)c(C(N)=O)s3)c2cc1OC,2.16%,2.29%,1.54%,-0.04%,0.09%,3.14%,5.95%,4.41%,4.05%,3.01%

Structure (SMILES),inhibition [1],inhibition [2],inhibition [3],inhibition [4],inhibition [5],inhibition [6],inhibition [7],inhibition [8],inhibition [9],inhibition [10]
Cn1cc(C=C2C(=O)Nc3cccnc32)c2ccccc21,0.63%,0.99%,1.46%,1%,1.29%,-0.06%,-1.44%,2.86%,-0.57%,-1.77%
CCn1c(-c2nonc2N)nc2c(C#CC(C)(C)O)nc(OC[C@@H](N)c3ccccc3)cc21,0.47%,77.5%,79.3%,-2.77%,8.94%,6.21%,36%,81.4%,96.8%,8.95%
CCCN1CCC(Oc2cc(Nc3nc(Nc4cccc(F)c4C(N)=O)c4cc[nH]c4n3)c(OC)cc2Cl)CC1,1.74%,9.14%,9.18%,0.7%,11.2%,0.29%,1.21%,2.42%,1.59%,2.93%
Cc1nnc(-c2ccc(C)c(-c3ccc(C(=O)Nc4cccc(C#N)c4)cc3)c2)o1,0.99%,2.18%,1.76%,0.5%,0.89%,-0.92%,2.05%,0.8%,3.76%,1.49%
Nc1ncnc2occ(-c3ccc(NC(=O)Nc4cc(C(F)(F)F)cc(C(F)(F)F)c4)cc3)c12,1.59%,0.91%,0.7%,0.06%,0.45%,-0.8%,-1.24%,1.47%,-0.03%,3.16%
COc1cc(C=NNc2ncnc3c2cnn3-c2ccccc2)ccc1O,3.92%,1.37%,1.88%,0.49%,3.62%,1.19%,4.02%,3.68%,0.52%,1.8%
O=C1NC(=O)C(c2cccc(Cl)c2)=C1Nc1ccc(O)c(Cl)c1,0.43%,1.25%,1.73%,3.2%,6.33%,0.44%,4.94%,1.88%,2.97%,-4.59%
COc1cc(C)c(NC(=O)CN(C)C)cc1Nc1nc(Nc2cccc(F)c2C(N)=O)c2cc[nH]c2n1,2.96%,1.08%,-0.43%,1.34%,5.42%,-0.18%,-0.1%,1.08%,1.46%,3.92%
COc1cc2ncn(-c3cc(OCc4ccccc4C(F)(F)F)c(C(N)=O)s3)c2cc1OC,0.58%,-1.97%,-1.35%,-3.16%,-2.48%,0.23%,0.89%,5.48%,5.95%,-1.78%
CCn1c(-c2nonc2N)nc2ccncc21,2.45%,0.35%,1.02%,0.39%,0.41%,-0.82%,1.95%,1.11%,5.32%,-2.41%
CN(C)c1cc2c(Nc3ccc4nc(Cc5ccccc5)[nH]c4c3)ncnc2cn1,4.68%,3.66%,2.62%,1.27%,2.33%,-1.06%,2.6%,3.25%,3.62%,3.66%
NC(=O)c1cccc(Nc2nccc(Nc3cccc4[nH]ncc34)n2)c1,-1.42%,7.26%,10.7%,-0.39%,14.6%,0.67%,2.07%,-3%,5.2%,0.25%
O=C1NC(=O)C(N2CCc3ccccc32)=C1c1ccc(Cl)cc1,1.64%,1.84%,1.95%,0.86%,1.6%,-0.46%,0.52%,0.02%,3.59%,5.52%
COc1ccccc1Nc1ncc(-c2ccccc2)o1,7.73%,1.58%,3.65%,0.95%,1.01%,1.34%,-6.48%,7.06%,7.33%,-0.19%
COc1cccc(-n2ncc3c(N/N=C/c4cccc(F)c4)ncnc32)c1,1.33%,-1.81%,-1.91%,-3.02%,-2.41%,0.85%,1.36%,0.06%,3.37%,2.4%
NC(=O)c1ccc(-c2nc(-c3ccccn3)c(-c3ccc4c(c3)OCO4)[nH]2)cc1,2.65%,1%,2.8%,1.23%,3.42%,-0.16%,2.78%,-0.32%,-0.29%,-0.15%
